Source: PubChem BioAssay AID1347426 (Functional Genomics Laboratory (NCATS/FGL), 2020)
Hit rate of the full screen: of about 31,000 sequences, about 1,400 (4.5%) were called active.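 How the source made its calls: active means median seed-adjusted z-score above 1 or below -1; inactive means the rest.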 The entries come from a sample that favours actives as a whole.

assay: Novel Modifiers of Survival Motor Neuron (SMN) Protein: Gene Identification via Genome-wide siRNA Screen; details: HEK293T SMN2-luciferase reporter, siRNA knockdown, 72 h; actives lie on both sides;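 further: luminescence tracks full-length SMN protein made from the SMN2 reporter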
Procedure, shortened: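 siRNA screen, 10418 genes ×3 siRNAs; 1 pmol/well, lipid reverse transfection into HEK293T SMN2-luc reporter line. 72 h, 37 °C, 5% CO2; ONE-Glo readout. Data: neg-ctrl normalized, log10, MAD; hit = MAD >1.0 or < -1.0.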

Sequence | median seed-adjusted z-score
CCGGCUACACCUUCCGUAATT against DNAJB8 | -1.09 (active)
GAGACCCUCUGGUUAUAGATT against FKBP11 | -0.085 (inactive)
CAUGAUACAGGGAAUAAAATT against ZNF619 | -0.536 (inactive)
GUAUCUGCGAGGACGAAAATT against RNF113B | -0.228 (inactive)
CAUCCCUUGUAAUUCACAATT against ZNF702 | 0.204 (inactive)
GCAUGAAUGCAACCUGAUUTT against DDX55 | 0.507 (inactive)
GCAAGACUUUUGGUCGAAATT against ZNF816A | 0.39 (inactive)
GCAUUGGAGGUGAUCCUUUTT against SUCLG1 | -0.63 (inactive)
GGAACCCUUUGAUCAAUUUTT against ADAMTS7 | 0.146 (inactive)
CAACGACAGAACUAACAGATT against SENP6 | -1.03 (active)
GCUAACCACUUGGAAGAUATT against PRMT7 | 0.204 (inactive)
GGCCUUCGUGUACAUCAAUTT against SUV39H1 | -0.0775 (inactive)
CAAUGAUCCCGGGCAUUUATT against RPP21 | -1.09 (active)
GAAUAUCUAGGUACAUGGATT against ADCY10 | -0.573 (inactive)
GCCUCAUGUAAAACCCUAUTT against MYLK | 0.0226 (inactive)
GGAAUACAGUGACGACAAATT against ING5 | -0.193 (inactive)
ACACGUUGGAAGUAGCUGATT against OTUD4 | 0.167 (inactive)
GCAUCUCAUCGGAAGAGGATT against MAP3K12 | -0.6 (inactive)
AGCCUGUGAUGACUACAGATT against MGP | -0.0854 (inactive)
CUACGAGAAUAAUUCGGAATT against THOC1 | -3.04 (active)
GGUCAAAGAGUUAUAGAUUTT against MKKS | 1.03 (active)
AGAGCGACCUCACCACCAATT against RAB1B | 1.55 (active)

Sequence | median seed-adjusted z-score
GAGAAGAUCUGGAACUCAUTT against CRAT | -1.42 (active)
GAGUUAUGGUGAACCCACATT against CDKN2B | 0.0154 (inactive)
GGUGAUGAGAGAUCCCAAUTT against PABPC4 | -0.42 (inactive)
GUUCAGCACUCAUUAGACATT against ZNF17 | 0.579 (inactive)
GGACAAACACGGACAGUAUTT against EPHB4 | -0.143 (inactive)
CCUCCAACGUAUCAUGAGATT against CYP7A1 | -0.0092 (inactive)
GGCUUAUUGGAGCUCUUAATT against CSE1L | 0.425 (inactive)
GCUCCAUCCUUAUUCAACATT against ZIK1 | -0.0627 (inactive)
CAGUGAUGGUUAAGAACGATT against A2M | -1.96 (active)
GGUUGAAGAUGGUACUCCUTT against ADAMTS20 | 1.44 (active)
CAAUUGGAAUCGUCUUUUUTT against UBAC2 | 0.611 (inactive)
CCUUUACGUUCAAAUCACATT against ZNF268 | 0.0358 (inactive)
CAUUCACCACAAUAGCUAUTT against GPR1 | 0.0609 (inactive)
CCUACACGGUCCUUCGUAATT against HEPHL1 | 0.0681 (inactive)
GAAUUGAAACGAGCUAGAATT against TAF13 | -0.919 (inactive)
GAAGUAGACUUGAUACGAATT against AQR | -1.56 (active)
GAAACAGUGCUAGAUAAAATT against SULT1C2 | 0 (inactive)
GCCUCCCAGAUGAUCGUCATT against SLC6A13 | 0.267 (inactive)
GCAGAUCCAUCAACUACGATT against UBR4 | 0.602 (inactive)
GGCUACCUGCAUUCACUGATT against SGK1 | -0.659 (inactive)
CGGAUACGCUAAAAAUCAATT against B3GNTL1 | 0 (inactive)
GGAAAACGGCAUUGCAGAATT against SLC23A2 | -0.0585 (inactive)

Sequence | median seed-adjusted z-score
CCACCUGUACAGCACGGUATT against TGFB1I1 | 0.887 (inactive)
UCAAUGCCUCCUUAAUUUUTT against ZNF321 | -0.642 (inactive)
CAGUGAAACUGCACCUCUATT against TGM1 | -0.286 (inactive)
GCAUCGCAGUGCUAAACAUTT against DGKA | -1.36 (active)
GAACUAUCAGAGCAGUUUUTT against LONP2 | 1.52 (active)
CCAUGACUGUCAAUCGUCATT against GFM1 | -0.0641 (inactive)
GGGUGUCUGCGAUUAUCUUTT against WDFY1 | 0.979 (inactive)
CAACCAUAGUUAAAGUUAATT against TCP1 | -1.02 (active)
GACCCUCGAUUACUAUUCATT against OMA1 | 0 (inactive)
GCAUGGAAGUGUACGAGUATT against THBS3 | 0.429 (inactive)
GCAAAAAGAGCGAUCAGAATT against CNDP1 | 0.203 (inactive)
GAGGUGAACUGGAAGCGAATT against MBOAT1 | -1.22 (active)
CAACUUCACUCAGAACCCATT against MARCO | 0.137 (inactive)
CAAGUAUGAUCAGCAAUGATT against ENG | -0.254 (inactive)
CAUAGAUUCUGUACGGCAATT against MPP5 | 0.429 (inactive)
CAGUGUAUCUGAACCUAUUTT against EFTUD1 | -1.39 (active)
UCUCUUCAAUAUGUAUUUATT against HOXC9 | 0.395 (inactive)
CGAUCAAUCCAACCGCACATT against MEIS3 | 0.207 (inactive)
GAGAAGAUGUGGACAUACATT against GRIA1 | 0.927 (inactive)
CUAUUAGGUUGACCAAUAATT against OSGEPL1 | -0.708 (inactive)
CAGAGAACCCAUUACAUCATT against HADH | 1.11 (active)
UGAUCAUUGUCCCUACAGATT against SERPINA3 | 0.125 (inactive)

Sequence | median seed-adjusted z-score
AAAAGAGACUGAUCAUCCATT against NR2F6 | -0.681 (inactive)
GUGGUGCAGUUUUUCGUAATT against THOC2 | -1.22 (active)
GGGUACAAGUUACCUAAUATT against TDRD6 | 0 (inactive)
CCUGUGGUUUGCUAUCUAATT against SLC24A5 | -0.166 (inactive)
GUAACUGCAUUCAACUUGATT against OSMR | 0.548 (inactive)
GGUACAAAGCAAUCGGACATT against GUCA2B | -0.146 (inactive)
GUGUUAUAACAAUCGAAGATT against CAPSL | -0.168 (inactive)
CCGUGGACCAGUACUUUUATT against MAN2B1 | -0.246 (inactive)
AGACCGUAAUUAUCGUCCUTT against EDG1 | -0.316 (inactive)
GGAAAUUGCUUACAGGAAATT against ARSJ | -0.0978 (inactive)
GCUACGAUCACAUUACGAATT against JARID1D | 0.293 (inactive)
GACGACCAAUUAUAGUUUATT against ZRANB1 | -0.347 (inactive)
CGAUCAUUACCUCUCCAGATT against ARHGEF4 | 0.332 (inactive)
CUCUCAGACAAGCUACUGATT against CCL27 | 0 (inactive)
CUAAAGGUCUUGUUACAUUTT against ASNS | -1.1 (active)
GCCGCCAAGUAAAGCCUUATT against HSPB1 | 0.693 (inactive)
CAGAAGUUGUGCAAUCCAATT against ADAM32 | 1.75 (active)
GGAGUUUGUUUGCAAGUAUTT against RREB1 | -0.414 (inactive)
UGACCUACGAGGAAAUUCATT against PFKFB4 | 0.149 (inactive)
CGAACUGCUUUAUGACCUATT against KIF20A | 0.906 (inactive)
AAGUACAUAUAACCACUUATT against RAB14 | -0.0567 (inactive)
GCAUUUGCCCAGUUCAUGATT against RBM28 | 0.649 (inactive)

Sequence | median seed-adjusted z-score
GCCUGACCAUCUCCAUUGUTT against USH1C | -0.164 (inactive)
CUGCAAGACUUGGAGCUAATT against HDLBP | -1.18 (active)
CAUUAGCAGUUGUCCCGUUTT against P2RY10 | -0.432 (inactive)
GCAUGAUCUAGAUCGAGUATT against UQCRFS1 | -1.28 (active)
CGCAUACUCUCGCCCUGUATT against ZNHIT2 | -0.339 (inactive)
GAGCUUCAACUAACAGGAATT against NUPL2 | 0.134 (inactive)
CCAACAGGAGAGUACGUGATT against STRADA | 0.415 (inactive)
GAUGAUCAGCUAUGAAAAATT against ZNF780A | 0.298 (inactive)
GCAUUUGAGCAUGAAAAUATT against VPS29 | -0.408 (inactive)
CAAGCCCUCUGAAACAGUUTT against ADRA1A | -1.06 (active)
GAUGGACAUUGAUAGCGAUTT against DTX3L | 0.0785 (inactive)
CGUCAGUGCUUCGCAUACATT against ZBTB45 | 0 (inactive)
CGAGAUAACUACUUUCGGATT against RALB | -0.534 (inactive)
CGUGGGAUAUGUUGACGGATT against BTNL3 | 0 (inactive)
GCAAUUACAUUGUACGCUUTT against ETFDH | 0.154 (inactive)
GCCUGACUUCGACUGCUCATT against GFER | 0.402 (inactive)
CGGUCAUUUCGUCGAGAUATT against HSF5 | 0.369 (inactive)
GAUUCCGUCUAAUCCUAGATT against C5 | 0.153 (inactive)
GUUUUGACCCUAUAGUUUATT against P2RY5 | 0.0278 (inactive)
CGAUCAAUGUUAGAAGUUATT against ACTR2 | 0.548 (inactive)
